UHRF1 binding – UHRF1 methyl-DNA binding inhibition; Q96T88; 370,000 tested, 0.75% active; UHRF1 binding to methylated oligo, TR-FRET; inhibition, % at 4.4 µM; AID 687016; in the data active = inhibition above about 21%;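 also: UHRF1 SRA domain binding a hemimethylated CpG hairpin DNA probe; 0% = median of test compound wells and 100% = reference inhibitor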
LEDGF integ inh – blocks HIV-1 LEDGF/p75-dependent DNA integration; 370,000 tested, 0.64% active; inhibition, % at 3.7 µM; TR-FRET IN-LEDGF/p75 DNA integration, Eu/Cy5;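 active = inhibition above the screen-wide mean plus 3 SD, cut at about 13% in these data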;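 also: signal is the Cy5 over europium emission ratio at 671 and 618 nm; 0% = plate median of compound wells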
MBD2 inh – inhibitors of human MBD2 binding to methylated oligonucleotide; Q9UBB5; 370,000 tested, 0.31% active; inhibition, % at 4.4 µM; TR-FRET; in the data active = inhibition above about 13%
Target sequence (Q9UBB5 whole entry, looked up): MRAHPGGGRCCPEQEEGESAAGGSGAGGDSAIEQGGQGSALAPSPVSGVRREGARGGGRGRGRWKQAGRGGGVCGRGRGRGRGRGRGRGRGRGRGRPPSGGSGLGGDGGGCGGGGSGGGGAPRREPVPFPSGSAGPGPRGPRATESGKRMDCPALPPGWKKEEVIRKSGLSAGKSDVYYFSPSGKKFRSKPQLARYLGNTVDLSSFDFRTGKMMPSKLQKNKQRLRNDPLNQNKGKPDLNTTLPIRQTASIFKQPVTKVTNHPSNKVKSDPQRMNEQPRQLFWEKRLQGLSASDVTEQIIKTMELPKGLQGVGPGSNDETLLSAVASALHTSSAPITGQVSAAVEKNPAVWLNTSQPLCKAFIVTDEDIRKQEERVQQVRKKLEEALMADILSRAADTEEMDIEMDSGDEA
PRMT1 FP inh – inhibitors of human PRMT1. inhibition, % at 2.79 µM. Q99873. 370,000 tested, 1.3% active. recombinant PRMT1, activity-based probe fluorescence polarization;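 active = inhibition above about 21% made by adding two undisclosed values, limit read from the data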
PRMT1 inh conf – PRMT1 (human) inhibition, FP confirmation; shares compounds with PRMT1 FP inh; recombinant His-PRMT1, activity-based probe fluorescence polarization; inhibition, % at 2.79 µM; 3,300 tested, 42% active; AID 687036;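 active = mean inhibition across replicates above the hit cutoff derived for the earlier primary screen, cut at about 22% in these data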
An asterisk follows results filed as active. Sampled rows, rich in hits. Any-hit rate of the full collection: about 2.5%.

What do the screens show for `COc1ccccc1Nc1n[nH]c(=S)s1`?
UHRF1 binding: 0; LEDGF integ inh: -6; MBD2 inh: 4; PRMT1 FP inh: 47*; PRMT1 inh conf: 8

What do the screens show for `O=C(CCNc1ccc(Br)cc1)c1cccc([N+](=O)[O-])c1`?
UHRF1 binding: 2; LEDGF integ inh: -4; MBD2 inh: -1; PRMT1 FP inh: 28*; PRMT1 inh conf: 23*

How did Cc1ccc(NC(=O)CN2C(=O)S/C(=C/c3ccc(-c4cc(C(=O)O)ccc4C)o3)C2=O)cc1C do in these assays?
UHRF1 binding: 33*; LEDGF integ inh: 9; MBD2 inh: 8; PRMT1 FP inh: 28*; PRMT1 inh conf: 10

Results for CC(=O)Nc1ccc2cc3ccc(NC(C)=O)cc3nc2c1 ?
UHRF1 binding: -10; LEDGF integ inh: 9; MBD2 inh: -4; PRMT1 FP inh: 37*; PRMT1 inh conf: 22*

Results for O=C(NNC1CC(=O)N(c2ccc3c(c2)OCCO3)C1=O)c1ccc(Cl)cc1 (configuration not stated) ?
UHRF1 binding: 2; LEDGF integ inh: -2; MBD2 inh: 0; PRMT1 FP inh: 56*; PRMT1 inh conf: -5

What do the screens show for `COc1cc(F)ccc1-c1cc(C(=O)NCc2ccc(F)cc2)[nH]n1`?
UHRF1 binding: 5; LEDGF integ inh: -2; MBD2 inh: -1; PRMT1 FP inh: 2

How did Clc1ccc(C2CSc3c4ncnc-4ncn32)cc1 (configuration not stated) do in these assays?
UHRF1 binding: 0; LEDGF integ inh: 5; MBD2 inh: -4; PRMT1 FP inh: 19

How did COC(=O)c1ccccc1NC(=O)CSc1nc(C)cc(C)n1 do in these assays?
UHRF1 binding: -2; LEDGF integ inh: -1; MBD2 inh: -3; PRMT1 FP inh: -1

Results for CC(=O)Nc1ccc(SCC(=O)N(CCC#N)c2ccc(C)cc2)cc1 ?
UHRF1 binding: 7; LEDGF integ inh: -2; MBD2 inh: 4; PRMT1 FP inh: 39*; PRMT1 inh conf: 16

How did O=C(CCN1C(=O)/C(=C/c2ccccc2Cl)SC1=S)Nc1ccccc1C(=O)O do in these assays?
UHRF1 binding: -1; LEDGF integ inh: 4; MBD2 inh: 1; PRMT1 FP inh: 8

How did CCC1Oc2ccc(C)cc2N(CC(=O)N(Cc2ccc(C)o2)C2CCCC2)C1=O (configuration not stated) do in these assays?
UHRF1 binding: 1; LEDGF integ inh: 1; MBD2 inh: 4; PRMT1 FP inh: 47*; PRMT1 inh conf: 38*

What do the screens show for `COCCCN(C(=O)c1cc(-c2ccco2)nc2ccccc12)c1c(N)n(Cc2ccccc2)c(=O)[nH]c1=O`?
UHRF1 binding: 23*; LEDGF integ inh: 36*; MBD2 inh: 12; PRMT1 FP inh: 47*; PRMT1 inh conf: 11

What do the screens show for `Cc1cc2c(cc1C)/C(=C\C(N)=O)NC(C)(C)C2`?
UHRF1 binding: -1; LEDGF integ inh: 0; MBD2 inh: -5; PRMT1 FP inh: 26*; PRMT1 inh conf: 34*

What do the screens show for `COCCN(C(=O)CSc1nnc(-c2ccccc2C)n1C)c1c(N)n(Cc2ccccc2)c(=O)[nH]c1=O`?
UHRF1 binding: -2; LEDGF integ inh: -3; MBD2 inh: -5; PRMT1 FP inh: 28*; PRMT1 inh conf: 33*

How did O=C1NC[C@@H](CCCCN2C[C@H](Cc3ccccc3)N(Cc3ccccc3)C(=O)C2=O)N(Cc2ccccc2)C1=O do in these assays?
UHRF1 binding: -1; LEDGF integ inh: 6; MBD2 inh: -3; PRMT1 FP inh: -2

Results for Cc1sc(NC(=S)NC(=O)c2ccccc2)c(C#N)c1C ?
UHRF1 binding: 3; LEDGF integ inh: 3; MBD2 inh: 5; PRMT1 FP inh: 18

Results for Cc1ccc(C(=O)CSc2ncn[nH]2)cc1 ?
UHRF1 binding: -1; LEDGF integ inh: 5; MBD2 inh: -1; PRMT1 FP inh: 4

What do the screens show for `O=C(CCN1C(=O)/C(=C\c2ccco2)SC1=S)Nc1ccc(C(=O)O)c(O)c1`?
UHRF1 binding: 62*; LEDGF integ inh: 70*; MBD2 inh: 9; PRMT1 FP inh: 39*; PRMT1 inh conf: 28*

What do the screens show for `Cn1cnnc1Sc1nc2ccccc2nc1NS(=O)(=O)c1ccccc1`?
UHRF1 binding: 1; LEDGF integ inh: -2; MBD2 inh: 1; PRMT1 FP inh: 1

How did O=C(CCNc1ccc(F)cc1)c1cccc([N+](=O)[O-])c1 do in these assays?
UHRF1 binding: -5; LEDGF integ inh: 1; MBD2 inh: -6; PRMT1 FP inh: 32*; PRMT1 inh conf: 39*

What do the screens show for `O=c1ccnc(SCn2nnc3ccccc3c2=O)[nH]1`?
UHRF1 binding: 5; LEDGF integ inh: 2; MBD2 inh: 0; PRMT1 FP inh: 44*; PRMT1 inh conf: 0
